# CHRM1 antagonist: human M1 muscarinic receptor antagonists, primary screen, CHO-K1 cells, Fluo-8 calcium fluorescence, 1536-well | CHO-K1 hM1, ACh EC80 antagonist | AID 588852, 2011 | 360,000 tested, 1.3% active | inhibition, % at 3 µM;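 active = percent inhibition above its own plate's cutoff, namely the mean of that plate's compound wells plus 3 SD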;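 note: peak over basal fluorescence ratio during 140 s after agonist addition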
# Target sequence (P11229 whole entry, looked up): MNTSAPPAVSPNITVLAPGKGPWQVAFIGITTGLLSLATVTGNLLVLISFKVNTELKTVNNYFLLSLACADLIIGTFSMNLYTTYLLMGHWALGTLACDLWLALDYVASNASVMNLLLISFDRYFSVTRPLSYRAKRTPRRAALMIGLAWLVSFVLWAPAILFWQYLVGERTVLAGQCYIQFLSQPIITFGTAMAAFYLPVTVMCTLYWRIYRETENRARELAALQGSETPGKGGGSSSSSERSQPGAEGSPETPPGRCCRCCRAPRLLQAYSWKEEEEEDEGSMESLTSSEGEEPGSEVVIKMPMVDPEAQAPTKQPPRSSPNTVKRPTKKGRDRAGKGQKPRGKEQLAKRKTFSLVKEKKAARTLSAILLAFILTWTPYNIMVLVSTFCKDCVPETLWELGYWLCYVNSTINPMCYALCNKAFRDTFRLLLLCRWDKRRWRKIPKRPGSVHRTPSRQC
# M1 ag parental: counter-screen for M1 agonists: effect in parental CHO-K1 cells; AID 602248, 2012; 360,000 tested, 0.48% active; activation, % at 3 µM; Fluo-8 calcium fluorescence; scaled to maximal ATP response, vehicle zero; in the data active = activation above about 15%;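 note: untransfected CHO-K1 host cells lacking M1 receptor as counterscreen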
# CHO-K1 Ca antag: counter-screen for M1 antagonists: effect in parental CHO-K1 cells | inhibition, % at 3 µM | ATP-induced calcium, Fluo-8 fluorescence | 360,000 tested, 0.6% active;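 active = inhibition above a per-plate cutoff, the plate's mean sample inhibition plus 3 SD, cut at about 24% in these data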
# CHRM1 PAM: human M1 muscarinic receptor positive allosteric modulators, primary screen, CHO-K1 cells, Fluo-8 calcium fluorescence, 1536-well; AID 588819, 2011; Muscarinic acetylcholine receptor M1 (Homo sapiens), P11229; CHO-K1 hM1, ACh EC20; 0% = ACh EC20, 100% = maximal ACh; 360,000 tested, 0.088% active; activation, % at 3 µM; in the data active = activation above about 19%, passing the limit was not always enough
# M1 PAM parental: nonselective calcium activators in parental CHO-K1 cells, primary screen, counter-screen for M1 PAM project, cell-based, Fluo-8 calcium fluorescence, full deck, 1536-well. AID 602247, 2012. ATP EC20; 0% at ATP EC20, 100% at ATP max. 360,000 tested, 0.02% active. activation, % at 3 µM;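 active = activation above the run cutoff, the mean activation of all test compounds plus 3 SD, cut at about 40% in these data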;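 note: peak over basal fluorescence ratio in a 140 s read after ATP addition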
# CHRM1 agonist: human M1 muscarinic receptor agonists, primary screen, Fluo-8 calcium fluorescence, CHO-K1 cells, HTS | 360,000 tested, 0.33% active | Muscarinic acetylcholine receptor M1 (Homo sapiens), P11229 | CHO-K1 hM1, agonist mode; 0% DMSO, 100% acetylcholine EC100 | activation, % at 3 µM;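 active = activation above the run's mean compound activation plus 3 SD, cut at about 16% in these data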;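 note: peak over basal fluorescence ratio within a 140 s kinetic read after compound addition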
# Numbers stand for hits; i = inactive; nt = not tested or not shown. An excerpt weighted towards active compounds, which were near 2.3% of everything screened.
SMILES,CHRM1 antagonist,M1 ag parental,CHO-K1 Ca antag,CHRM1 PAM,M1 PAM parental,CHRM1 agonist
Fc1ccccc1Cn1c2[n+](c3ccc(C(F)(F)F)cc31)CCCCC2,33.6,i,i,i,i,i
Cc1c(C(=O)N2CCN(S(=O)(=O)c3ccccc3F)CC2)oc2c(Cl)cccc12,i,i,i,i,i,16.1
COc1c(C)cc(C(O)c2ncc(-c3ccccc3C(F)(F)F)[nH]2)cc1C (stereo unspecified),i,i,i,i,i,i
CCCCCCCn1ccc(=N)cc1,i,i,i,i,i,i
ON(CCc1ccccn1)CCc1ccccn1,i,i,i,i,i,i
CC(=NNc1nc2ccccc2s1)c1ncccn1,i,i,27,i,i,i
Cc1c(C(=O)N2CCN(c3ccccc3)CC2)sc2ncnc(N3CCN(c4ccccn4)CC3)c12,i,i,i,i,i,i
Cc1ccc2c(c1)c(C)c(C)n2CC(O)CN1CCCCC1C (stereo unspecified),i,i,i,i,i,i
Cc1nc([N+](=O)[O-])c(N2CCN(C)CC2)n1Cc1ccccc1,40,i,i,i,i,i
O=[N+]([O-])c1cccc(-c2cc3cccc[n+]3cc2-c2cccc([N+](=O)[O-])c2)c1,i,i,i,i,i,i
CCOC(=O)N1CCC(N2CCCC(CO)(Cc3cccc(Cl)c3)C2)CC1 (stereo unspecified),39,i,i,i,i,i
COc1ccc(CCN=C(N)NS(=O)(=O)c2ccc(C)cc2)cc1OC,i,i,i,i,i,i
Cc1ccc(S(=O)(=O)Nc2ccc3cn[nH]c3c2)c(C)c1,i,i,i,i,i,i
CCOc1ccc(C(C)NC(=O)C2CCC2)cc1 (stereo unspecified),i,i,23.7,i,i,i
CC1(C)Cc2c(sc3nn[nH]c(=O)c23)CO1,i,i,i,i,i,i
CC1C/C(=N/NC(=O)c2cccc(F)c2)c2ccc(O)cc2C1 (stereo unspecified),i,i,i,i,i,i
COc1ccccc1C1CC(c2cccc(NS(C)(=O)=O)c2)=NN1S(=O)(=O)c1ccccc1 (stereo unspecified),i,i,i,i,i,i
COc1cc(O)c(C(CC(=O)N2CCOCC2)c2ccc3c(c2)OCO3)c(OC)c1 (stereo unspecified),36,i,i,i,i,i
COc1ccccc1CNC(=O)COC(=O)c1cc(=O)c2ccccc2o1,i,i,i,i,i,i
Cc1ccc(/C=C2\C(=O)NC(=O)N2C)o1,i,i,i,i,i,i
CC(C)C(O)(C#CCN1CCCC1)c1ccccc1 (stereo unspecified),92,i,i,i,i,i
CN1CCc2nc3ccc(Cl)cc3c(-c3ccccc3Cl)c2C1,93,i,i,i,i,i
CNS(=O)(=O)c1cccc(C(=O)NCC(C)(C)N2CCCCC2)c1,i,i,i,i,i,i
S=c1nn[nH]c2ccccc12,i,i,i,i,i,i
CCOC(=O)c1[nH]c2ccc(Br)cc2c1NC(=O)CCN1CCCC(C)(C)C1,90,i,i,i,i,i
SMILES,CHRM1 antagonist,M1 ag parental,CHO-K1 Ca antag,CHRM1 PAM,M1 PAM parental,CHRM1 agonist
NC(=O)c1ccsc1NC(=O)COC(=O)/C=C/c1ccccc1[N+](=O)[O-],i,18,i,i,i,i
CN1C(CC(=O)Nc2ccc(Cl)cc2Cl)c2ccccc2CC1(C)C (stereo unspecified),34,i,i,i,i,i
CN(C)CCNC(=S)Nc1ccc(Br)cc1,i,i,i,i,i,i
O=C(CN1CCN(S(=O)(=O)c2ccc(Cl)cc2)CC1)c1ccc(O)c(O)c1,i,i,i,27.0,i,i
Cc1cccc(Nc2nc(N)nc(CN3CCN(Cc4ccc5c(c4)OCO5)CC3)n2)c1,21,i,i,i,i,i
Cc1nn(C)c(C)c1N1C(=O)c2cccc3c(N)ccc(c23)C1=O,35,63,31,i,i,90
COc1ccccc1CNC(=O)C1COc2ccccc2O1 (stereo unspecified),i,i,i,i,i,i
CC(C)(O)C#Cc1ccc(N2C(c3ccsc3)=Cc3ccc(F)cc3C2c2c[nH]c3ccccc23)cc1 (stereo unspecified),nt,i,i,nt,i,nt
CCCN(CC(=O)Nc1ccccc1C)C(=O)COc1ccc2c(c1)CCC2,i,i,i,i,i,i
CCN(CC)CCOC(=O)c1ccc(NC(=O)C2(c3ccccc3)CCCC2)cc1,46.3,i,i,i,i,i
COC(=O)c1cccc(NC(=S)Nc2ccc(Cl)c(Cl)c2)c1,i,i,25.7,i,i,i
CCN(CC)CCNC(=O)C1(c2ccccc2)CCCCC1,40.4,i,i,i,i,i
CCN1CCC2(CC1)N=C(c1ccc(F)cc1)C(=S)N2,38.6,i,i,i,i,i
O=C(O)CSCC(=O)N1CCN(c2nc3cc(Cl)ccc3s2)CC1,i,i,i,i,i,i
CC(=O)ON1C(C)(C)Cc2noc(N)c2C1(C)C,i,i,i,i,i,i
CC(=O)c1c(C)[nH]c(C(=O)OCc2ccccc2)c1C,i,i,i,i,i,i
CN(CCOC(=O)C1c2ccccc2Oc2ccccc21)C(C)(C)C,98,i,i,i,i,i
CCOC(=O)C1CCCN(C(=O)c2cc(Cl)ccc2Cl)C1 (stereo unspecified),i,i,i,i,i,19
O=C1Nc2c(ccc(Cl)c2Cl)C(=O)C1(F)c1ccccc1 (stereo unspecified),i,i,i,i,i,i
O=C(CN1CCN(c2ccccn2)CC1)N1c2ccccc2Sc2ccc(C(F)(F)F)cc21,31,i,i,i,i,i
Nc1cc(N)nc(SCCOc2ccccc2)n1,i,i,i,i,i,i
CCCCS/C(=C(/C#N)C(N)=O)c1cc2c([nH]1)CCCC2,25,i,i,i,i,i
Cc1cc(C)cc(OCC(=O)OCC(=O)NCc2cccs2)c1,i,i,31,i,i,i
CCC1(c2ccc(OC)cc2)NC(=O)N(CC(=O)N2CCc3ccccc32)C1=O (stereo unspecified),i,i,i,i,i,28.7
Oc1ccc(C[C@H]2CNC(=S)N2CC2CCCN2C[C@H](Cc2ccccc2)N2C[C@H](Cc3ccc(O)cc3)N(CC3CCCCC3)C2=S)cc1 (stereo partly specified),i,i,i,i,i,i
O=C(Nc1ccccc1)c1ccccc1OCc1ccc(F)cc1,i,i,i,i,i,i
CCOC(=O)C1(CCOc2ccccc2)CCN(Cc2ccc(NC(C)=O)cc2)CC1,i,i,i,i,i,i

# Source: PubChem BioAssay
